hDAT+cocaine: changed human dopamine transporter uptake under cocaine IC80; actives 1.3% (n = 110,000); Q01959; LLC-PK1 hDAT cells, [14C]-dopamine uptake with cocaine IC80; actives deviate in either direction; B-score at 10 µM;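 active = Z score or B-score, a plate-position-corrected score, falls beyond the plate's 99.7% confidence bounds, in either direction; inactive = both scores lie inside the 99.7% bounds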
D1 allo mod: allosteric modulators of human D1 dopamine receptor. actives 5.9% (n = 58,000). B-score at 10 µM. HEK293 D1, CRE-luciferase, dopamine EC30 potentiation; actives deviate in either direction;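 active = luminescence count or its row- and column-corrected plate score outside the 99.7% band of the plate's sample wells, on either side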
CYP2C9 activ: CYP2C9 (human) activation | P11712 | recombinant CYP2C9, luciferin-H conversion, luminescence; stronger effect = higher value; factor 1 = untreated enzyme, 0 = blocked | activation factor at 5 µM | actives 1.4% (n = 96,000) | AID 1024;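 active = activation factor of 2 or more for CYP2C9 at a 5 µM dose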
Target sequence (P11712 whole entry, looked up): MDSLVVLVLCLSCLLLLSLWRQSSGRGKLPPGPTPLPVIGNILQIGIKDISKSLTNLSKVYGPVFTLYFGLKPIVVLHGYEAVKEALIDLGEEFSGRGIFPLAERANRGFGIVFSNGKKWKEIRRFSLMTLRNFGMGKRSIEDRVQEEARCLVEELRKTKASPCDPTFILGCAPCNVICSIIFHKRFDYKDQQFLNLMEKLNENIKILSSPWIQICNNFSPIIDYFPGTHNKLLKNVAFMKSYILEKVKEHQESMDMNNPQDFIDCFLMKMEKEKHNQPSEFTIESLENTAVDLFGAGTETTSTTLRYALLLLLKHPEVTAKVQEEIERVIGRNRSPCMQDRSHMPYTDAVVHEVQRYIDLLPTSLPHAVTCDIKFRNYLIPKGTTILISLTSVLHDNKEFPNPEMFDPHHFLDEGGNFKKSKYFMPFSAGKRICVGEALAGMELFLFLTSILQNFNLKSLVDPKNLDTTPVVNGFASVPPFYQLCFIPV
CYP2C19 act: activators of human cytochrome P450 2C19 | 96,000 tested, under 10 active | recombinant CYP2C19, luciferin-H EGE luminescence; stronger effect = higher value; 0 = fully inhibited enzyme, 1 = untreated enzyme | AID 1025 | activation factor at 5 µM | P33261;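 active = activation factor of at least 2 at 5 µM in the primary screen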
CYP2C9 inhib: blocks human cytochrome P450 2C9; P11712; CYP2C9 Supersomes, luciferin-H conversion, luminescence; inhibition, % at 5 µM; actives 20% (n = 96,000); AID 777;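 active = blocking of liver enzyme CYP2C9 beyond about 50% at 5 µM, limit read from the data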
CYP2C19 inh: human CYP2C19 inhibition; CYP2C19 Supersomes, luciferin-H EGE luminescence, 30 min; inhibition, % at 5 µM; AID 778; actives 21% (n = 96,000);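 active = CYP2C19 inhibition above a set limit at 5 µM in the primary screen, cut at about 50% in these data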
Numbers stand for hits; i = inactive; nt = no result given. Sampled rows, rich in hits. Any-hit rate of the full collection: about 28%.

SMILES | hDAT+cocaine | D1 allo mod | CYP2C9 activ | CYP2C19 act | CYP2C9 inhib | CYP2C19 inh
COc1ccc2c(c1)[nH]c1c(=O)n(CCc3cnc[nH]3)cnc12 | i | i | i | i | 96 | 85
CCC(OC(=O)CC1Sc2ccccc2NC1=O)C(=O)NCC1CCCO1 (stereo not drawn) | i | i | i | i | i | i
CC(C)c1ccc(NC(=O)NC2CCN(CC(=O)Nc3cccc4ccccc34)CC2)cc1 | nt | nt | i | i | i | 56.5
CCCCNC(=O)CN(CCc1ccccc1)S(C)(=O)=O | i | nt | i | i | i | 72
Cc1nn(C)c(Oc2ccc(Cl)cc2)c1C(=O)O | i | nt | i | i | i | i
NC(=O)C1CCN(C(=O)COc2cccc3ccccc23)CC1 | i | nt | i | i | i | i
CCC(=O)Nc1nc2ccccc2n1Cc1ccc(C)cc1 | i | i | i | i | i | 81
O=c1cc(CN2CCOCC2)nc(C2CC2)[nH]1 | -7.2 | nt | i | i | i | i
CC1CCCC(NC(=O)CCCn2c(=O)[nH]c3cc(Cl)ccc3c2=O)C1C (stereo not drawn) | i | nt | i | i | i | i
Nc1c(-c2cccs2)cnn1-c1nc(-c2ccc(F)cc2)cs1 | i | nt | i | i | i | i
COc1cc(CCNc2ccc3nnc(-c4ccccc4)n3n2)cc(OC)c1OC | i | nt | nt | nt | nt | nt
Cc1onc(-c2c(F)cccc2Cl)c1C(=O)OCN1C(=O)c2ccccc2C1=O | i | i | i | i | i | 56
CC(C)NC(=O)Cn1cc(C#N)c2cc(Br)ccc21 | i | i | i | i | i | 73
O=C(Nc1ccc(Cl)cc1)c1ccc(-n2cncn2)c([N+](=O)[O-])c1 | i | nt | i | i | 98.4 | 100.3
CCC(OC(=O)c1cc2sccc2n1C)C(=O)NCC1CCCO1 (stereo not drawn) | i | i | i | i | i | i
Cc1cccc2nc(Cn3c(=O)n(CCC(=O)NCc4ccco4)c(=O)c4ccccc43)cc(=O)n12 | nt | i | nt | nt | nt | nt
O=C(Nc1sc2c(c1C(=O)NC1CC1)CCCCCC2)c1ccco1 | i | i | i | i | i | i
COc1ccc(-c2n[nH]c(C(F)(F)F)c2-c2cc3ccccc3o2)c(O)c1 | i | i | i | i | 90.4 | i
CCN(CC)c1ccc(-c2nn3c(-c4n[nH]c5c4CCC5)nnc3s2)cc1 | i | i | i | i | i | i
CCOC(=O)c1[nH]c2c(c1C)C(=O)CC(c1ccc(OC)c(OC)c1)C2 (stereo not drawn) | i | i | i | i | 81 | i
CCN(CC)c1ccc(C2C(C(=O)OCCOC(C)C)=C(C)NC3=C2C(=O)CCC3)cc1 (stereo not drawn) | i | i | i | i | i | i
CCOC(=O)c1[nH]c(C)c(C(=O)N2CCN(C(=O)OCC)CC2)c1CC | i | nt | i | i | i | i
FC(F)(F)c1nc(-c2ccncc2)ncc1-c1nnnn1-c1ccccc1 | i | nt | i | i | 74 | 101
COc1ccc2[nH]c(=O)c(CNC3CCCCC3)cc2c1 | i | i | i | i | i | i
COc1ccc(C2N(c3cccc(Cl)c3)C(=O)C3CCCN32)cc1 (stereo not drawn) | i | i | i | i | 66 | i
SMILES | hDAT+cocaine | D1 allo mod | CYP2C9 activ | CYP2C19 act | CYP2C9 inhib | CYP2C19 inh
Cc1ccc(N2C(=O)c3ccc(C(=O)N4CCN(c5cccc(C)c5C)CC4)cc3C2=O)cc1 | i | nt | nt | nt | nt | nt
CN1C(=O)CC(N2CCN(C(=O)CN3CCCC3)CC2)C1=O (stereo not drawn) | i | -2.7 | i | i | i | i
Nc1ccc(-c2nc3c(Cl)c(N)ccc3[nH]2)cc1 | i | i | i | i | i | i
Cc1cc(Cl)c(S(=O)(=O)Nc2ccc3c(c2)OCO3)cc1OCC(N)=O | i | i | i | i | 62 | 90
C=CCn1c(O)c(C2=c3ccccc3=NC2=O)sc1=Nc1ccc(O)cc1 | i | i | nt | nt | nt | nt
Cc1[nH]nc(-c2ccc(O)cc2O)c1Oc1ccccc1 | i | nt | i | i | 99 | 100
Cc1nnc(SCC(=O)NCC2CCCO2)n1-c1ccccc1 (stereo not drawn) | i | i | i | i | i | i
CN(C)c1ccnc(NCc2ccccc2)c1C#N | i | i | i | i | i | 67
CCOC(=O)c1ccc(NC2OC(=O)c3ccccc32)cc1 (stereo not drawn) | i | i | i | i | i | i
CC(C)c1ccccc1NC(=O)c1cccc(NC(=O)c2ccccc2)c1 | i | nt | i | i | 69.3 | i

Assay outcomes (PubChem BioAssay)
